# Key:
# [1] = biological target: Protein kinase C eta type (Homo sapiens) (UniProt P24723); details: at 1 µM
# [2] = biological target: Protein kinase C eta type (Homo sapiens) (UniProt P24723); details: at 10 µM
# [3] = biological target: Protein kinase C theta type (Homo sapiens) (UniProt Q04759); details: at 1 µM
# [4] = biological target: Protein kinase C theta type (Homo sapiens) (UniProt Q04759); details: at 10 µM
# [5] = biological target: T1, Protein kinase C iota type (Homo sapiens) (UniProt P41743); details: at 1 µM
# T1 sequence (whole entry): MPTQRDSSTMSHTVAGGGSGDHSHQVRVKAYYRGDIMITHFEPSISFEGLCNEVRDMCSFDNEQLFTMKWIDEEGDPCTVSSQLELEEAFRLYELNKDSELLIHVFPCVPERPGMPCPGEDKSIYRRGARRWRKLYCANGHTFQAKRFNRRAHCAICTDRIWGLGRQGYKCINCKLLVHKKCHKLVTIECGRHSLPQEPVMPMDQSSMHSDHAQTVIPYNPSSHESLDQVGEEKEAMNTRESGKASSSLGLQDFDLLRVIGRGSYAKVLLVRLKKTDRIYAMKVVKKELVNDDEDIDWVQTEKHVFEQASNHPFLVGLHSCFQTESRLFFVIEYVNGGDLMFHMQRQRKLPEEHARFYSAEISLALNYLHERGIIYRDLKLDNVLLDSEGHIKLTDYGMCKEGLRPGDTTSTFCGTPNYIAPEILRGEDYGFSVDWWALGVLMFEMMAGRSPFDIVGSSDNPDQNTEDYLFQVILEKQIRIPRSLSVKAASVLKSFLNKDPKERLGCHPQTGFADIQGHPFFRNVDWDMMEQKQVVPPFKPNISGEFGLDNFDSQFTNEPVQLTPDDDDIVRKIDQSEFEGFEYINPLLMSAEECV
# [6] = biological target: T1, Protein kinase C iota type (Homo sapiens); details: at 10 µM
# [7] = biological target: T2, Serine/threonine-protein kinase D1 (Homo sapiens) (UniProt Q15139); details: at 1 µM
# T2 sequence (whole entry): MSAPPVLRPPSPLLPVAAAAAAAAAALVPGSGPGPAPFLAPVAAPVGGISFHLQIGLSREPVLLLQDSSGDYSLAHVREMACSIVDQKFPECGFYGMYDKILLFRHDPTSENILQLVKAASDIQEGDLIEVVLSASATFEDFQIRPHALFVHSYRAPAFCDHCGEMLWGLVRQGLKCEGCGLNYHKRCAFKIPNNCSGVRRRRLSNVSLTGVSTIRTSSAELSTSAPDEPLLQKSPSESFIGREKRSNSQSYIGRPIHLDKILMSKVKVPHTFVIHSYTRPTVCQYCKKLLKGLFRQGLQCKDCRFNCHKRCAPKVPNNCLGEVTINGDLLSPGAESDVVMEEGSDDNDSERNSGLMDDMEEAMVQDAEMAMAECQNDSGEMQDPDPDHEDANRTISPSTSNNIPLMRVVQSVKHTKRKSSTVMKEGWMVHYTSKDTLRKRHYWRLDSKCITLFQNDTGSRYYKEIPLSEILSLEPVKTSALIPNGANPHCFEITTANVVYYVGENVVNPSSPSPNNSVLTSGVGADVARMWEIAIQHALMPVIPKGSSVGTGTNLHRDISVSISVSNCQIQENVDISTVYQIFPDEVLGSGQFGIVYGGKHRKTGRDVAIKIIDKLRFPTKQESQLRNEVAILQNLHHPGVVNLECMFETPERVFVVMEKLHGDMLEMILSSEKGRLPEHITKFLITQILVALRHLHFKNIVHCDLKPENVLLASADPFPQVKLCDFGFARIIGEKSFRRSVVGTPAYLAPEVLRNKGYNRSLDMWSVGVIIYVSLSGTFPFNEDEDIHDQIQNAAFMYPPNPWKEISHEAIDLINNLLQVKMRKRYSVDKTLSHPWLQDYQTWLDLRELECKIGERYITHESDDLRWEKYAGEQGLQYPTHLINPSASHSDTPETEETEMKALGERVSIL
# [8] = biological target: T2, Serine/threonine-protein kinase D1 (Homo sapiens); details: at 10 µM
# [9] = biological target: T3, Serine/threonine-protein kinase D2 (Homo sapiens) (UniProt Q9BZL6); details: at 1 µM
# T3 sequence (whole entry): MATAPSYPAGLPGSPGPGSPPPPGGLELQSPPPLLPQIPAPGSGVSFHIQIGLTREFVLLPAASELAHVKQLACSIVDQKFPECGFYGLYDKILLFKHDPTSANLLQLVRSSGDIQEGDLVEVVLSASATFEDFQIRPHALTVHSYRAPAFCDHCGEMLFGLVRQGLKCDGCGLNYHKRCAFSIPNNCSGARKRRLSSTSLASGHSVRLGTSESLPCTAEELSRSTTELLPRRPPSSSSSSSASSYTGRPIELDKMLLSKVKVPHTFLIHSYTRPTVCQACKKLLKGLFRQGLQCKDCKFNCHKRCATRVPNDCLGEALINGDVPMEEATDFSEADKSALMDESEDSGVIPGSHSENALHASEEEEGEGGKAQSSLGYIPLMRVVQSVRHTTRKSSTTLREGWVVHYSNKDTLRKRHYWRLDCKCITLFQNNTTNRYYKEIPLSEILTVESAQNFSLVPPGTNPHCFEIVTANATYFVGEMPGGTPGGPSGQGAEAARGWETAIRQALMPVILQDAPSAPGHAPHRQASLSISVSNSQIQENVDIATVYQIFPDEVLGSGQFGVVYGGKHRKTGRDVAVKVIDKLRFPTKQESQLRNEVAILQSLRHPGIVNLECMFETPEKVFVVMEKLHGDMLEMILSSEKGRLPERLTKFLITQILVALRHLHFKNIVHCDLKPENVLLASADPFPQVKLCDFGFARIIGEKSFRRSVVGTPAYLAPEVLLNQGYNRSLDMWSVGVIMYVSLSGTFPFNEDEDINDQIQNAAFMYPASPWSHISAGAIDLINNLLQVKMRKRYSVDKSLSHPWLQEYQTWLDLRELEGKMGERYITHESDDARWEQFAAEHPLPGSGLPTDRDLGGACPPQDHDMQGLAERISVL
# [10] = biological target: T3, Serine/threonine-protein kinase D2 (Homo sapiens); details: at 10 µM
# [11] = biological target: T4, cGMP-dependent protein kinase 1 (Homo sapiens) (UniProt Q13976); details: at 1 µM
# T4 sequence (whole entry): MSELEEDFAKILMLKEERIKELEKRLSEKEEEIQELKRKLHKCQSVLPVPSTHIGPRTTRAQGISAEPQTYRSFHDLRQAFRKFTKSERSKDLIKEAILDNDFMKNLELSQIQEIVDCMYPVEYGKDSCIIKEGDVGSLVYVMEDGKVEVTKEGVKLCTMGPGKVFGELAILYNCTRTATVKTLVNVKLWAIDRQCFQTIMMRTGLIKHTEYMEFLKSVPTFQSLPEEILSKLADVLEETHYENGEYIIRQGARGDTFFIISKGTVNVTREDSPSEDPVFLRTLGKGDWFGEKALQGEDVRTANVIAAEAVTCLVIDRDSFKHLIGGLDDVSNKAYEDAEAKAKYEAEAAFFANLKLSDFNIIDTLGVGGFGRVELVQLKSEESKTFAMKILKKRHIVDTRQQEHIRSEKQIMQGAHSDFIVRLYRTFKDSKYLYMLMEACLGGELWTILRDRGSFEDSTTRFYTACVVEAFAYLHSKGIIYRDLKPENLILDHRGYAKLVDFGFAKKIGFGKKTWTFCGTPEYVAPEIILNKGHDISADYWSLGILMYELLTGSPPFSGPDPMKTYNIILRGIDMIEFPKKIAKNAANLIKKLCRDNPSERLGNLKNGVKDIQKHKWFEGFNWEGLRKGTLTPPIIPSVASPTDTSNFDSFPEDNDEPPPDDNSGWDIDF
# [12] = biological target: T4, cGMP-dependent protein kinase 1 (Homo sapiens); details: at 10 µM
# [13] = biological target: T4, cGMP-dependent protein kinase 1 (Homo sapiens); details: at 1 µM; remark: listed apart in the source
# [14] = biological target: T4, cGMP-dependent protein kinase 1 (Homo sapiens); details: at 10 µM; remark: listed apart in the source
# [15] = biological target: T5, MAP kinase-activated protein kinase 5 (Homo sapiens) (UniProt Q8IW41); details: at 1 µM
# T5 sequence (whole entry): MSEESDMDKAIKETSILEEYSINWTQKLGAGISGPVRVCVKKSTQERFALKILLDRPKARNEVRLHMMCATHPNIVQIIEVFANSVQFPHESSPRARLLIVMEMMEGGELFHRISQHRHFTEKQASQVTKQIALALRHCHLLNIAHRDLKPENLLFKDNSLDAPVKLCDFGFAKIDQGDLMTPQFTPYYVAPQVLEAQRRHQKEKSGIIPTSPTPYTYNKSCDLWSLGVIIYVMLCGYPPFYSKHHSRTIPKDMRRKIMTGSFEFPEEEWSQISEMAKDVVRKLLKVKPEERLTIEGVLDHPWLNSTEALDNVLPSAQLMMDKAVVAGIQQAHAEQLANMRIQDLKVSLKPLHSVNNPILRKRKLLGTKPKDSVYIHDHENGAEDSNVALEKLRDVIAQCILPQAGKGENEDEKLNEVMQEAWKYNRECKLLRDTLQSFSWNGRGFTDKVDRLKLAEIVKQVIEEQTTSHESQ
# [16] = biological target: T5, MAP kinase-activated protein kinase 5 (Homo sapiens); details: at 10 µM
# [17] = biological target: Serine/threonine-protein kinase N2 (Homo sapiens) (UniProt Q16513); details: at 1 µM
# [18] = biological target: Serine/threonine-protein kinase N2 (Homo sapiens) (UniProt Q16513); details: at 10 µM
# [19] = biological target: Tyrosine-protein kinase FRK (Homo sapiens) (UniProt P42685); details: at 1 µM
# [20] = biological target: Tyrosine-protein kinase FRK (Homo sapiens) (UniProt P42685); details: at 10 µM
# Chain of Serine/threonine-protein kinase N2 (Homo sapiens) (Q16513 whole entry, looked up): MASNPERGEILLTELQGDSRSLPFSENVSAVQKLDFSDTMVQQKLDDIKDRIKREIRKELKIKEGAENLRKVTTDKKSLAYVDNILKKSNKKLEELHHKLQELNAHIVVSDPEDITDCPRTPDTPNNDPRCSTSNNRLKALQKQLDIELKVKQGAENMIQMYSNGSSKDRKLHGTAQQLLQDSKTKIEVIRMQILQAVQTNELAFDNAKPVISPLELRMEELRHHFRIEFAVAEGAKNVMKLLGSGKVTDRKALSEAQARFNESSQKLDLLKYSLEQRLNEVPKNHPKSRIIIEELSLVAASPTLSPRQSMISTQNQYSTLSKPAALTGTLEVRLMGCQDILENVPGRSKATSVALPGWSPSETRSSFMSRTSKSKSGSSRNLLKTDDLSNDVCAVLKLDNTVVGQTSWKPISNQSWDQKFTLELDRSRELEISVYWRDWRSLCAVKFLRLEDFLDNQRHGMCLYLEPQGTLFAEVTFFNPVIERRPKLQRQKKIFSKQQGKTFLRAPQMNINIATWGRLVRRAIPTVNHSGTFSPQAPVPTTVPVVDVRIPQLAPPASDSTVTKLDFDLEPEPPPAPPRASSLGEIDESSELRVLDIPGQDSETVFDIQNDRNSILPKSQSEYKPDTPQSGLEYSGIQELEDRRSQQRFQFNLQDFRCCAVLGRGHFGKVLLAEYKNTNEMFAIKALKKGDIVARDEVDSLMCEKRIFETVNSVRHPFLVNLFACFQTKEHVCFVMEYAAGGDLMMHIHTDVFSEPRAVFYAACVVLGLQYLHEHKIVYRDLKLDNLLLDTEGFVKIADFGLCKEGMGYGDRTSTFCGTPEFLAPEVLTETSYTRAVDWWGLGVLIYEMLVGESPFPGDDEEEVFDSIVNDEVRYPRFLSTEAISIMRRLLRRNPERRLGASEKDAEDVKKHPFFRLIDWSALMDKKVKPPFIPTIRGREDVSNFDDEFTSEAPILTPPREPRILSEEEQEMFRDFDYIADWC
# Chain of Protein kinase C theta type (Homo sapiens) (Q04759 whole entry, looked up): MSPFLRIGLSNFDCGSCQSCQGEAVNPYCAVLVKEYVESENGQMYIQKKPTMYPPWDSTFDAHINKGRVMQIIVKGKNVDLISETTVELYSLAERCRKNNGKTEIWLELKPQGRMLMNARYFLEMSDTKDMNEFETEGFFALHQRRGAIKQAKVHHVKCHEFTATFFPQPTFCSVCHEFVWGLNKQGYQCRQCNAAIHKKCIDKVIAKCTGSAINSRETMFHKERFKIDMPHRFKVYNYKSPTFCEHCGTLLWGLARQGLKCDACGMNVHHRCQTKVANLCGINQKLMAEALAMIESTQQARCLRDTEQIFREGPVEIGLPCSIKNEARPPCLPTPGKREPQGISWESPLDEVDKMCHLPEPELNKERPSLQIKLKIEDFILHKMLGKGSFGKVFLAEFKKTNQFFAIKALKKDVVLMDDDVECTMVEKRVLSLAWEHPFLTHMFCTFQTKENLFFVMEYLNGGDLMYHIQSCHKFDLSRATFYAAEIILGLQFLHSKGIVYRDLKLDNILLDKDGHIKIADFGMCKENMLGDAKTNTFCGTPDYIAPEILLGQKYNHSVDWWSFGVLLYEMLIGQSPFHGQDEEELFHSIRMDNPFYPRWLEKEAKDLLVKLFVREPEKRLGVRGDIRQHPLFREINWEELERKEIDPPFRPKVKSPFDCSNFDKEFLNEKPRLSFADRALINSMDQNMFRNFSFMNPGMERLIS
# Chain of Protein kinase C eta type (Homo sapiens) (P24723 whole entry): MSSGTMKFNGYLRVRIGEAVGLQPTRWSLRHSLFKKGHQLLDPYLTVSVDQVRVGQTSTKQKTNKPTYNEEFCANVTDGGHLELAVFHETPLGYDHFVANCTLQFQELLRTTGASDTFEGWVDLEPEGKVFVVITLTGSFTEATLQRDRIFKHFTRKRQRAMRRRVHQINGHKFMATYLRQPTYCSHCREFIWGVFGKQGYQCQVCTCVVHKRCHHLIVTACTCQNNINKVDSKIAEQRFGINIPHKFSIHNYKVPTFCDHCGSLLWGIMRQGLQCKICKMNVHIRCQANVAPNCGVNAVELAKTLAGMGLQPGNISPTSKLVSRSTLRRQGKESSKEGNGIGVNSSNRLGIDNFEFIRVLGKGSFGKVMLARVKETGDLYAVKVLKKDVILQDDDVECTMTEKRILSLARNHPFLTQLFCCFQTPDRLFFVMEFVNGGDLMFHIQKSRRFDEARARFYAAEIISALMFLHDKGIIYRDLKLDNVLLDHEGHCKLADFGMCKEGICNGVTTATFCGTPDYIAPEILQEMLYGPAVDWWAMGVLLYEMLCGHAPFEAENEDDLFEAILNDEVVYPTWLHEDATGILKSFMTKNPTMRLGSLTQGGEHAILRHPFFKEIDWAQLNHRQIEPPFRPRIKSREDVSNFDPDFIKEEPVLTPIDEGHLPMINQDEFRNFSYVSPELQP
# Chain of Tyrosine-protein kinase FRK (Homo sapiens) (P42685 whole entry): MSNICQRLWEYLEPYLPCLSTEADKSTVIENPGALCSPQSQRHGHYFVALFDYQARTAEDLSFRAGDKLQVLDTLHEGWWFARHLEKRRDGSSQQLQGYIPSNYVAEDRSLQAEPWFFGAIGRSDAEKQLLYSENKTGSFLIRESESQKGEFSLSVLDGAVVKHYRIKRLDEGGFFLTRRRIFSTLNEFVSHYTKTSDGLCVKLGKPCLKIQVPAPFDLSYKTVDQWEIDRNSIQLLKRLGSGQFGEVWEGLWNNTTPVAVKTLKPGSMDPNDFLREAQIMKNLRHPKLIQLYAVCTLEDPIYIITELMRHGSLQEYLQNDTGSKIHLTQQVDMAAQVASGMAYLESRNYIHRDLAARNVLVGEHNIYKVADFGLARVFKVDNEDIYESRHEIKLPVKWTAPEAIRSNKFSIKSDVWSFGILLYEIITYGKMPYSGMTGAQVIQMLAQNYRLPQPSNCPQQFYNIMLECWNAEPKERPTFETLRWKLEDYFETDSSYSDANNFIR
SMILES,residual activity [1],residual activity [2],residual activity [3],residual activity [4],residual activity [5],residual activity [6],residual activity [7],residual activity [8],residual activity [9],residual activity [10],residual activity [11],residual activity [12],residual activity [13],residual activity [14],residual activity [15],residual activity [16],residual activity [17],residual activity [18],residual activity [19],residual activity [20]
Cn1cnc2cc3c(Nc4cccc(Br)c4)ncnc3cc21,93%,91%,99%,100%,103% (inactive),76%,94%,82%,97%,116%,115%,87%,93%,88%,78%,78%,101%,97%,72%,28%
Cn1cc(/C=C2\C(=O)Nc3ccc(S(N)(=O)=O)cc32)c2ccccc21,96%,98%,84%,49%,110% (inactive),87%,84%,59%,103%,103%,103%,101%,77%,54%,62%,54%,58%,23%,74%,35%
COc1cccc(-c2cc(=O)c3ccccc3o2)c1N,101%,94%,92%,97%,114% (inactive),108%,85%,95%,110%,97%,95%,89%,114%,102%,125%,108%,94%,90%,93%,86%
COc1cc2ncnc(Nc3ccc(O)c(Br)c3)c2cc1OC,94%,69%,83%,81%,88% (inactive),106%,47%,16%,93%,79%,94%,76%,70%,47%,77%,70%,87%,61%,35%,5%
O=C(O)c1ccc2c3c1cccc3c(=O)n1c3ccccc3nc21,76%,84%,109%,107%,105% (inactive),92%,110%,57%,101%,84%,95%,97%,98%,83%,81%,62%,96%,86%,95%,90%
COc1ccc(C(=O)Nc2sc3c(c2C(N)=O)CCCC3)cc1OC,98%,77%,89%,84%,89% (inactive),107%,89%,96%,103%,108%,104%,88%,79%,90%,59%,76%,88%,114%,91%,80%
O=c1cc(-c2cccc3c2Sc2ccccc2S3)oc(N2CCOCC2)c1,107%,101%,97%,91%,117% (inactive),102%,86%,80%,106%,103%,102%,105%,81%,80%,99%,40%,112%,97%,94%,92%

# Reference: ChEMBL document CHEMBL2218924, “A broad activity screen in support of a chemogenomic map for kinase signalling research and drug discovery” (Biochem J, 2013)
